# Results as given in paper PMC7862700, “An all-to-all approach to the identification of sequence-specific readers for epigenetic DNA modifications on cytosine”.
# Legend:
# Assay in all cases: DAPPL (digital affinity profiling via proximity ligation, sequencing); 10 mM Tris-HCl pH 7.5, 50 mM NaCl, 1 mM DTT, 4% glycerol, room temperature, 30 min; GST-TFs on glutathione beads, 16-mer random dsDNA library, 0.1% formaldehyde crosslink after washing; high values mean tight binding
# [1] = molecular target: T1, FEV (Homo sapiens, UniProt Q99581 1-238); settings: protein: recombinant; tags: N-terminal GST; dsDNA, one strand shown
# T1 sequence: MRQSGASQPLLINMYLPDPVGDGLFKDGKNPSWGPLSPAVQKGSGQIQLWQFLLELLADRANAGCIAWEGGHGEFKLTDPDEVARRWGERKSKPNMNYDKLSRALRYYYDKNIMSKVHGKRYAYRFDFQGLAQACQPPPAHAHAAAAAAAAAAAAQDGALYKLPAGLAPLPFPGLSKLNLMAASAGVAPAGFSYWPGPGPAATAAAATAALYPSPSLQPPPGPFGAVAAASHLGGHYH
# In short: (§1)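 After expression in yeast as GST fusions, human transcription factors were bound to glutathione beads, DNA-barcoded and mixed with a tag-only sample. The pools were incubated with 200 nmole of a 16-mer random double-stranded DNA library in Tris/NaCl/DTT/glycerol buffer (30 min, room temperature), washed and crosslinked with 0.1% formaldehyde. Proximity ligation with BsaI/T4 ligase ran for 1 h at 37 °C, before PCR amplification and sequencing on an Illumina NextSeq500. Binding signal is a hexamer's read frequency for a factor divided by its frequency for the tag-only sample.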
# [2] = molecular target: ETV5 (Homo sapiens, UniProt P41161 1-510); settings: protein: recombinant; tags: N-terminal GST; dsDNA, one strand shown
# ETV5, sequence (P41161 whole entry): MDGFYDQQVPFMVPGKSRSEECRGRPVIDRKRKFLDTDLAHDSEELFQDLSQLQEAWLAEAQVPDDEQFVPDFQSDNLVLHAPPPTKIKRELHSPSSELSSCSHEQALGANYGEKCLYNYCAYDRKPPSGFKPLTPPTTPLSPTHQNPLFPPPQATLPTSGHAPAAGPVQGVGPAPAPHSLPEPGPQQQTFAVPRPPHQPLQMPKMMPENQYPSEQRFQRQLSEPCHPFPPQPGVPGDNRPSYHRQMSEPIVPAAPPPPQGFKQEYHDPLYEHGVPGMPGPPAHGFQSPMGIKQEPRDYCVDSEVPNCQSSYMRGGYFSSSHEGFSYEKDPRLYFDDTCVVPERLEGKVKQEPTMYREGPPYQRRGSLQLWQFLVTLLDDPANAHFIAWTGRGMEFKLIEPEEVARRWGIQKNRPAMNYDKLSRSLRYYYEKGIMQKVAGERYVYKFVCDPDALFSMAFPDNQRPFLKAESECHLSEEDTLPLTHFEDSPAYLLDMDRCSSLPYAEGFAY
# In short: as §1
# [3] = molecular target: HSF1 (Homo sapiens, UniProt Q00613 1-529); settings: protein: recombinant; tags: N-terminal GST; chain copies: 3; dsDNA, one strand shown
# HSF1, sequence (Q00613 whole entry): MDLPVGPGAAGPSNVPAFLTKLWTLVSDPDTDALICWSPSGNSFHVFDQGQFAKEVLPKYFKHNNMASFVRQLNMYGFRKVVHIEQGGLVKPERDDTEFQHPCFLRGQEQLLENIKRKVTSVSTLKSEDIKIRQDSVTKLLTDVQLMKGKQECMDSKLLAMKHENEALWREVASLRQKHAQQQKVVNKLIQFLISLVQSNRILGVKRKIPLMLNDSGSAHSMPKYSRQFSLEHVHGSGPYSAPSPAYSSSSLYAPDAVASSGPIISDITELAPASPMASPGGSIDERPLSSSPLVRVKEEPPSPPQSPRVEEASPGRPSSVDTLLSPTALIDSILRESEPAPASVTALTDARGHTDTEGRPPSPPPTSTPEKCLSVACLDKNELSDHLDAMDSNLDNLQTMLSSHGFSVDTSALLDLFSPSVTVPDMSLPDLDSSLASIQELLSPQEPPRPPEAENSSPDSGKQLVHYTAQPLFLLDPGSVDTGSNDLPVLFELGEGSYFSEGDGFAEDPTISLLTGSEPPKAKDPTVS
# In short: as §1
# [4] = molecular target: T2, SPIC (Homo sapiens, UniProt Q8N5J4 1-248); settings: protein: recombinant; tags: N-terminal GST; dsDNA, one strand shown
# T2 sequence: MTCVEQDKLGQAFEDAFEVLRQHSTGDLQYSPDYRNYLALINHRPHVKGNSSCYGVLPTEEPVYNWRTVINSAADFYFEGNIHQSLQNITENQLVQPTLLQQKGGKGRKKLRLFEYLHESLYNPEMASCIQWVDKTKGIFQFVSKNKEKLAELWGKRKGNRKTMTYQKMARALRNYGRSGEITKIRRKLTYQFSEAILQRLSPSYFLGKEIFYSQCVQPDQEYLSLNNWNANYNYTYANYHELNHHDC
# In short: as §1
# [5] = molecular target: ELF4 (Homo sapiens, UniProt Q99607 1-663); settings: protein: recombinant; tags: N-terminal GST; dsDNA, one strand shown
# ELF4, sequence (Q99607 whole entry): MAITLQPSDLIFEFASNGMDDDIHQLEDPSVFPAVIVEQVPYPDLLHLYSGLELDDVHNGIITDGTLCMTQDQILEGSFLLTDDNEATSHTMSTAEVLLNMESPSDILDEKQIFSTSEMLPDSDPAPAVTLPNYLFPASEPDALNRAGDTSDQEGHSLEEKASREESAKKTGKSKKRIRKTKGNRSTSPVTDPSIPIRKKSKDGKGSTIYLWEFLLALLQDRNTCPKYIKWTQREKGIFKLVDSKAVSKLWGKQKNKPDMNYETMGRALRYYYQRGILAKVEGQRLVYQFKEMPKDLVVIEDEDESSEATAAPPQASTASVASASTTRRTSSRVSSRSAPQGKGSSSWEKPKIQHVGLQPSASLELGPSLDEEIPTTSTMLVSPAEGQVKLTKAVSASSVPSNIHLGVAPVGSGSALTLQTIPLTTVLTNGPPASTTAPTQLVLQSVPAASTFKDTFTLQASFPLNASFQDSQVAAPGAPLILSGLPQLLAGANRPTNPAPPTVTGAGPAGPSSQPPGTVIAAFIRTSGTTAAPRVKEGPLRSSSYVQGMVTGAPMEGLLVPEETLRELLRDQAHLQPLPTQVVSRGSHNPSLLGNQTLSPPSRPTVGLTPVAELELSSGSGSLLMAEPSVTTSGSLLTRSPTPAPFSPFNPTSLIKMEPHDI
# In short: as §1
# [6] = molecular target: T3, ELK4 (Homo sapiens, UniProt P28324-2 1-405); settings: protein: recombinant; tags: N-terminal GST; dsDNA, one strand shown
# T3 sequence: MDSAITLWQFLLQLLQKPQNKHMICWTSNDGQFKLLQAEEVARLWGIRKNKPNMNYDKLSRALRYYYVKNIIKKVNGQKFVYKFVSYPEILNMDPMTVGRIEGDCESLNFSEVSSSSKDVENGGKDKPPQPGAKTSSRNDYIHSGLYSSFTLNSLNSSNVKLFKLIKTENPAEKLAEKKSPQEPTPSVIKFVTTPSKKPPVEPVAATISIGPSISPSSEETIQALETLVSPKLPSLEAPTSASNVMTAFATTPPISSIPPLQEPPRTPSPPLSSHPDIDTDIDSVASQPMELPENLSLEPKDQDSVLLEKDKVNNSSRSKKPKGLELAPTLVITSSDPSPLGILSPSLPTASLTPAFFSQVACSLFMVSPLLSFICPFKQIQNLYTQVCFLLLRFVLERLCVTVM
# In short: as §1
# [7] = molecular target: T4, ETV2 (Homo sapiens, UniProt O00321 1-342); settings: protein: recombinant; tags: N-terminal GST; dsDNA, one strand shown
# T4 sequence: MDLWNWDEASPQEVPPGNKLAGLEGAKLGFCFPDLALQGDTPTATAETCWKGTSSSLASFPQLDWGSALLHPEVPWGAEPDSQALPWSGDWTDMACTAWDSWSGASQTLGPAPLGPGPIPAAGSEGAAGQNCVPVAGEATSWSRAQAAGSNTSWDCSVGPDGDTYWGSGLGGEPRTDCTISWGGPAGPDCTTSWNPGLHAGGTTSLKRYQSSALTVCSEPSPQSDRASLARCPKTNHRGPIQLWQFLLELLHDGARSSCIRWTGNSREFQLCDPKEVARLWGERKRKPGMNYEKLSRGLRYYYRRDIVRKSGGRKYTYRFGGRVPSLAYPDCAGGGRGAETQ
# In short: as §1
# [8] = molecular target: T5, ELF3 (Homo sapiens, UniProt P78545 1-371); settings: protein: recombinant; tags: N-terminal GST; dsDNA, one strand shown
# T5 sequence: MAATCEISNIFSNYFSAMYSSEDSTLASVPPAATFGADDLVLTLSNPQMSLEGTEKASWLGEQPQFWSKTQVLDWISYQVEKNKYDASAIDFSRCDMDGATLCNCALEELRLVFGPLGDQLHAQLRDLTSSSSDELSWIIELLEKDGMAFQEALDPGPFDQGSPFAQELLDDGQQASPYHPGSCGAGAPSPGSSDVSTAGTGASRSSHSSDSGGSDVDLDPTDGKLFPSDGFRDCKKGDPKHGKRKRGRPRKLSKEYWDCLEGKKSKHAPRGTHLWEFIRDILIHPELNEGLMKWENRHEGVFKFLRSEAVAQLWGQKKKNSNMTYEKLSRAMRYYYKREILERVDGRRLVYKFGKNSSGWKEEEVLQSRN
# In short: as §1
# [9] = molecular target: CRX (Homo sapiens, UniProt O43186 1-299); settings: protein: recombinant; tags: N-terminal GST; dsDNA, one strand shown
# CRX, sequence (O43186 whole entry): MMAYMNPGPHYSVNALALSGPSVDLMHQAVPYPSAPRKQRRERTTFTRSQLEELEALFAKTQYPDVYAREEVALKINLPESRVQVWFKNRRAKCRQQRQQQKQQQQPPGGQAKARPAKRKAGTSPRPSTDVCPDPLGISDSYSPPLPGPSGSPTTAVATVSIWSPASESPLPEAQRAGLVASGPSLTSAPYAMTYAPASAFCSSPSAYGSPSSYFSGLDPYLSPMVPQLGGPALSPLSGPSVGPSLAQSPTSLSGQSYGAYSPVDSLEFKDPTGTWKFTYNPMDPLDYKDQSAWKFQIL
# In short: as §1
# [10] = molecular target: ETV1 (Homo sapiens, UniProt P50549 1-477); settings: protein: recombinant; tags: N-terminal GST; dsDNA, one strand shown
# ETV1, sequence (P50549 whole entry): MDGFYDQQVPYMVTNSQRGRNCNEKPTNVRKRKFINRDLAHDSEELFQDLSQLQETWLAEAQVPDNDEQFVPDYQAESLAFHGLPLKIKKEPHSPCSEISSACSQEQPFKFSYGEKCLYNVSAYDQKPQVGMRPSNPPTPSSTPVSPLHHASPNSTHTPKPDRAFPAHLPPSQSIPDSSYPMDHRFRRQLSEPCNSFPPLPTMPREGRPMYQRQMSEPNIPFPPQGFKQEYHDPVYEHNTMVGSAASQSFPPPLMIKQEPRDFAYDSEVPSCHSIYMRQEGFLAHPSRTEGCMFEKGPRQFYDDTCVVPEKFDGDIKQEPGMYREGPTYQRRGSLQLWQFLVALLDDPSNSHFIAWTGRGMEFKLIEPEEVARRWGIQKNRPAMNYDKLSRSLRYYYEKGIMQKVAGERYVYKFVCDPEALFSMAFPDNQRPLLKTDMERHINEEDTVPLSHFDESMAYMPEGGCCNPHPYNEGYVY
# In short: as §1
sequence,measurement,setting,value
GTCTCA,binding signal,[1],"1.25 fold enrichment (6-mer frequency, TF over GST control)"
same,binding signal,[2],"1.4 fold enrichment (6-mer frequency, TF over GST control)"
same,binding signal,[3],"1.01 fold enrichment (6-mer frequency, TF over GST control)"
same,binding signal,[4],"1.4 fold enrichment (6-mer frequency, TF over GST control)"
same,binding signal,[5],"1.33 fold enrichment (6-mer frequency, TF over GST control)"
same,binding signal,[6],"1.34 fold enrichment (6-mer frequency, TF over GST control)"
same,binding signal,[7],"1.32 fold enrichment (6-mer frequency, TF over GST control)"
same,binding signal,[8],"1.48 fold enrichment (6-mer frequency, TF over GST control)"
same,binding signal,[9],"1.12 fold enrichment (6-mer frequency, TF over GST control)"
same,binding signal,[10],"1.24 fold enrichment (6-mer frequency, TF over GST control)"
